A number with no mark means an inactive call. Records with an inconclusive call do not appear. Active and inactive are the calls of the source. Unless noted, the call rests on the fitted dose curve; in most records, active means well fitted curve in the direction sought with a large enough effect; inconclusive means small, poorly fitted or top-dose-only effect, or another doubt; inactive means no such curve, though single readings can be large; an effect the other way counts as inactive or inconclusive. Peptide text beside a SMILES is read from it.

Assay [1] in a line: qHTS to identify inhibitors of the type 1 interferon - major histocompatibility complex class I in skeletal muscle: primary screen against the NCATS Mechanism Interrogation Plate v5.0 (MIPE) Libary (AID 1347411). Further: nearly all actives have a fitted effect of over 65% in size. Further: potency means the concentration at half of the fitted maximal effect. The procedure, abridged:
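Immortalized human C25cl48 myoblasts with HiBit knocked into endogenous HLA-B*08:01 were stimulated with 4.0 ng/ml IFN-beta and exposed to compounds (11-point 1:3 titration, top 46 uM final) for 24 hrs at 37 C; HiBiT lytic luminescence measured.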

Assay [2] deals with Protein phosphatase 1D (Homo sapiens) (UniProt O15297). The assay is described as follows: Rhodamine-PBP qHTS Assay for Modulators of WT P53-Induced Phosphatase 1 (WIP1) (AID 1347425). Further: % of control where 0% means no effect. The procedure, abridged: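 Steps: enzyme with Rh-PBP sensor and compounds, room-temperature incubation of 1 hr, baseline read, addition of VEPPL-pS-QETFS (10 uM final), kinetic fluorescence reads at 525/598 nm. Activity equals final minus baseline signal.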
In general terms: Quantitative high-throughput screening tests each substance at several concentrations.

Assay [3] in a line: Primary qHTS for inhibitors of La Crosse Virus (LACV) - induced cell death in SH-SY5Y cells (AID 1508616).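 Further: top concentration of the series differs between compounds; 0% = infected DMSO wells and 100% = uninfected DMSO wells; higher means more rescue of cells from virus-induced death.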 The procedure, abridged:
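Luminescent ATP readout (ATPLite 1step, 5 min room temperature) measured rescue from LACV-induced death after 6 days of infection at 0.01 MOI; normalized to infected DMSO wells and uninfected DMSO wells.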

The target in assay [4] is Calcium and integrin-binding protein 1 (Homo sapiens) (UniProt Q99828). In words: Primary qHTS for Identification of Calcium Integrin Binding Protein 1 (CIB1) Competitor (AID 1508620). Further: top concentration of the series differs between compounds; on the % scale 0 is the no-effect control and ±100 the full control effect. The procedure, abridged: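 Fluorescence polarization competition: GST-tagged CIB1 (1 uM final) preincubated with compound 15 min at room temperature, then FITC-labelled alphaIIb peptide (100 nM final) added. After 15 min at room temperature, polarization read at Ex 480/Em 540.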

The nature of assay [5]: Primary qHTS for small molecule stabilizers of the endoplasmic reticulum resident proteome: Secreted ER Calcium Modulated Protein (SERCaMP) assay (AID 1508630). Further: on the % scale 0 is the no-effect control and ±100 the full control effect. The method, boiled down: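 GLuc-SERCaMP-expressing SH-SY5Y cells, pretreated 16 h with compound, are challenged with thapsigargin to empty ER calcium stores; after 4 h, coelenterazine is added directly to the medium and luminescence is imaged.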

Assay [6] addresses Cytochrome P450 2D6 (Homo sapiens) (UniProt P10635). In words: Cytochrome P450 family 2 subfamily D member 6 (CYP2D6) small molecule antagonists: luciferase biochemical (cell-free) qHTS assay (AID 1645840; active means well fitted curve in the direction sought with a large enough effect in the repeat runs; an effect the other way counts as inactive or inconclusive; further: nearly all actives have a fitted effect of over 55% in size; further: potency means the concentration at half of the fitted maximal effect). The method, boiled down:
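P450-Glo luminescent screen: recombinant CYP2D6 enzyme–proluciferin substrate mix preincubated with compound 10 min at room temperature, then NADPH regeneration added for 1 h at room temperature. Detection reagent added for 20 min; luciferin light read as relative luminescence units.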

For assay [7], the target named is Cytochrome P450 2C9 (Homo sapiens) (UniProt P11712). In words: Cytochrome P450 family 2 subfamily C member 9 (CYP2C9) small molecule antagonists: luciferase biochemical (cell-free) qHTS assay (AID 1645842; active means well fitted curve in the direction sought with a large enough effect in the repeat runs; an effect the other way counts as inactive or inconclusive; further: nearly all actives have a fitted effect of over 55% in size; further: potency means the concentration at half of the fitted maximal effect). The method, boiled down:
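Luminescence, after 20 min with luciferin detection reagent, reflected CYP2C9 turnover during a 1 h NADPH-driven reaction at 37C. Enzyme-substrate mix contained 0.4% bovine serum albumin and was preincubated with compound 10 min at room temperature.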

A short description of assay [8]: Primary qHTS for inhibitors of nuclear receptor binding SET domain protein 2 (NSD2) in an isogenic RCH-ACV NSD2 p.E1099K mutant (9B) (AID 1645876). Further: nearly all actives have a fitted effect of over 70% in size. Further: potency means the concentration at half of the fitted maximal effect.
Assay [9] in a line: Validation qHTS assay for inhibitors of Activation Induced Cytidine Deaminase (AID): UDG Counterscreen signal (AID 1347427). Further: 0% is about no effect. The procedure, abridged:
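Counterscreen read of UDG activity (2 U/mL, 4/3x) in the FRET deamination format with AID (1 uM, 4/3x), DJC20/DJC23 substrates (250 nM, 4x), 4 h at room temperature. NaOH stop, fluorescence at 560 ex/665 em.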

Assay [10] has as its target Single-stranded DNA cytosine deaminase (Homo sapiens) (UniProt Q9GZX7). In words: Validation qHTS assay for inhibitors of Activation Induced Cytidine Deaminase (AID): AID signal (AID 1347429). Further: on the % scale 0 is the no-effect control and ±100 the full control effect. The method, boiled down:
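AID and UDG were combined and compounds added at final up to 114 uM, then DJC20/DJC23 FRET substrate was added for 4 hr at room temperature. NaOH was then added for 30 min before fluorescence was read at 540/590 nm.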

Assay [11] deals with Calcium and integrin-binding protein 1 (Homo sapiens) (UniProt Q99828). The assay is described as follows: Validation qHTS for Identification of Calcium Integrin Binding protein 1 (CIB1) Competitor (AID 1508618). Further: on the % scale 0 is the no-effect control and ±100 the full control effect. The procedure, abridged:
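In this qHTS validation, the LOPAC set (up to 114 uM) was tested for blocking CIB1 binding to a fluorescein-tagged alphaIIb peptide, with FP detection at 480/540 nm.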

The target of assay [12] is Papain (Carica papaya) (UniProt P00784). The assay is described as follows: Primary qHTS assay for inhibitors of the protease papain (AID 1645873).
Assay [13] can be described thus: Counterscreen qHTS for small molecule stabilizers of the endoplasmic reticulum resident proteome: GLuc-NoTag assay (AID 1508627).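 Further: SH-SY5Y cells given compound then 100 nM thapsigargin to empty ER calcium; series mostly up to about 76 µM; 0% = thapsigargin alone and -100% = DMSO vehicle control.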 The method, boiled down: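 SH-SY5Y cells stably expressing constitutively secreted GLuc without SERCaMP tag, exposed to compound for 19 hr, then to 100 nM thapsigargin for 4 hr at 37C. Medium luciferase was read by coelenterazine luminescence without lysis.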
(In general: Counterscreens check selectivity or assay interference.)

A short description of assay [14]: Confirmatory qHTS for small molecule stabilizers of the endoplasmic reticulum resident proteome: Secreted ER Calcium Modulated Protein (SERCaMP) assay (AID 1508628).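 Further: SH-SY5Y cells given compound 16 h then thapsigargin 100 nM for 4 h; series mostly up to about 76 µM; on the % scale 0 is the no-effect control and ±100 the full control effect; nearly all actives have a fitted effect of over 40% in size.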 The method, boiled down:
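We seeded SH-SY5Y-GLuc-SERCaMP cells, added compounds (three concentrations in the primary run, eleven up to 76.6 uM in confirmation), incubated 16 h, depleted ER calcium with thapsigargin, and read luciferase 4 h later.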

Assay [15] can be described thus: Cell Viability qHTS for small molecule stabilizers of the endoplasmic reticulum resident proteome (AID 1508629). Particulars: cell viability counter-screen, 100 nM thapsigargin for final 4 h.
Assay [16] is described as follows: A High-Content qHTS Against Drug Library for the Identification of Small Molecules that Inhibit DYT1 Early Onset Primary Dystonia-Associated Cell Pathology (AID 1645839; calls by dose curve; further: series mostly up to about 46 µM). The method, boiled down:
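Flp-In T-REx 293 cells with tetracycline-inducible EGFP-delE hTOR1A (WT EGFP-hTOR1A as reference), 800 cells/well; compound added with tetracycline, 48 h at 37 C. Fixed, permeabilized cells imaged; %pathology (punctate TorsinA) primary, cell count counterscreen.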

Chain of Protein phosphatase 1D (Homo sapiens) (O15297 whole entry, looked up): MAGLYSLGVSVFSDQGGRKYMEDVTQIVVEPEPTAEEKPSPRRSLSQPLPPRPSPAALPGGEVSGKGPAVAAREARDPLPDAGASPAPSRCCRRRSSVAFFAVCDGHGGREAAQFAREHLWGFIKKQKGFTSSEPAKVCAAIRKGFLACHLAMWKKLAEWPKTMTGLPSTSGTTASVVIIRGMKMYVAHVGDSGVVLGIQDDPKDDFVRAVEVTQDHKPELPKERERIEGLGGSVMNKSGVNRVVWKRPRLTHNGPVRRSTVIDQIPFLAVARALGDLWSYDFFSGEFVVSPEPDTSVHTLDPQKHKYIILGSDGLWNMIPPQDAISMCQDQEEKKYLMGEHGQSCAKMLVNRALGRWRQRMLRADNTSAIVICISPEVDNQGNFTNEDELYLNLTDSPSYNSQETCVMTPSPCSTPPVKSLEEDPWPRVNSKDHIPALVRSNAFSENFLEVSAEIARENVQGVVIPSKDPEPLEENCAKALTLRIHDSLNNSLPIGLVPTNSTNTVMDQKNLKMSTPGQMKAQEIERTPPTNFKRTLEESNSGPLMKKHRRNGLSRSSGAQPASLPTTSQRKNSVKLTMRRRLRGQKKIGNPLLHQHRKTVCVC
Chain of Cytochrome P450 2C9 (Homo sapiens) (P11712 whole entry, looked up): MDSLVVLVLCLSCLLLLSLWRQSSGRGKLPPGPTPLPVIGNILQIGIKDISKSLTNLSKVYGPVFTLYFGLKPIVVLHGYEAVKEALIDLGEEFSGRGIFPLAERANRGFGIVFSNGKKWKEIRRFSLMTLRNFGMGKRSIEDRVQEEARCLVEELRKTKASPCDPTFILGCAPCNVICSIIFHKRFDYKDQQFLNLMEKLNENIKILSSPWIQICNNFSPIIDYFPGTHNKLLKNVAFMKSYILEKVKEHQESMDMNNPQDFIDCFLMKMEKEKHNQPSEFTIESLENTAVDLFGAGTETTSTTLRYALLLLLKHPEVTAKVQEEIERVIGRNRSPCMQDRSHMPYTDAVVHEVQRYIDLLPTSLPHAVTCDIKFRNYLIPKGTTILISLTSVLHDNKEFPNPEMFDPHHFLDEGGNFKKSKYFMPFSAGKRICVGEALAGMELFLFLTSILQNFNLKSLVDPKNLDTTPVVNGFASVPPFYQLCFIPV
Chain of Single-stranded DNA cytosine deaminase (Homo sapiens) (Q9GZX7 whole entry, looked up): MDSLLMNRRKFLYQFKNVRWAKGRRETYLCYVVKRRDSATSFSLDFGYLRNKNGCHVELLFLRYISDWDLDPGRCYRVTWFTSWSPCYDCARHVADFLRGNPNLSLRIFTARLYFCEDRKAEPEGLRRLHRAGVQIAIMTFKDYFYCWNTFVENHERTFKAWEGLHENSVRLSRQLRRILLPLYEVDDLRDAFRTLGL
Chain of Calcium and integrin-binding protein 1 (Homo sapiens) (Q99828 whole entry, looked up): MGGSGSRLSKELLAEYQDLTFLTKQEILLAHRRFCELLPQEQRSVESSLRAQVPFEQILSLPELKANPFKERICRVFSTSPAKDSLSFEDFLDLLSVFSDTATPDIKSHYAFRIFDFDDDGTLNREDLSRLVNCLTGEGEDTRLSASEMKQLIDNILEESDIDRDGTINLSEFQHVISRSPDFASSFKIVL
Chain of Papain (Carica papaya) (P00784 whole entry, looked up): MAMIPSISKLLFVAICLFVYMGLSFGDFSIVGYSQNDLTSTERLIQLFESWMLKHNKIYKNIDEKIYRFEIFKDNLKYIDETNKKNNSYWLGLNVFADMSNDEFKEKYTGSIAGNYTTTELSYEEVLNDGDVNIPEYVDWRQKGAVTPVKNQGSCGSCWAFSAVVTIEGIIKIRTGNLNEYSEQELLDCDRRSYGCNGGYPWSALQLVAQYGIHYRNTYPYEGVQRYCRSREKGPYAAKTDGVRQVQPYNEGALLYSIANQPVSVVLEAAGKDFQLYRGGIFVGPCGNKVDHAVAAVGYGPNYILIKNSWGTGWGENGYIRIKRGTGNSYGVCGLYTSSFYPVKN
Chain of Cytochrome P450 2D6 (Homo sapiens) (P10635 whole entry, looked up): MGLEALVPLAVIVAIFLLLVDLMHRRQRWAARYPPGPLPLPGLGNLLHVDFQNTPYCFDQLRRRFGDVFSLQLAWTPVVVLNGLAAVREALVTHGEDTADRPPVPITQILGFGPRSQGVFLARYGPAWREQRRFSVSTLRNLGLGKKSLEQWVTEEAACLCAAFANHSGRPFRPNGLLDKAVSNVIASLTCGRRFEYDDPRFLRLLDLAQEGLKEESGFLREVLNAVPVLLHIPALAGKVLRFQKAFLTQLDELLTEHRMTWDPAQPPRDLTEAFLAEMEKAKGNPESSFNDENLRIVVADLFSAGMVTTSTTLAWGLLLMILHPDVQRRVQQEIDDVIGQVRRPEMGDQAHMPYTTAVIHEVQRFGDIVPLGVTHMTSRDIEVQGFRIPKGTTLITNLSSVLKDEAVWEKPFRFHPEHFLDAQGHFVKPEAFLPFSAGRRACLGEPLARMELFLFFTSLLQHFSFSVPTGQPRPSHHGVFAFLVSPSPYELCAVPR

For `CC1Cc2ccccc2N1NC(=O)c1ccc(Cl)c(S(N)(=O)=O)c1` (stereo not drawn), the Potency result in [1], in assay [3], in assay [4], in [5], in assay [6] and in assay [7] was “inactive” throughout. Further, the Potency result in assay [8] is “inactive”. Further, the result in assay [2] was inactive.
For the molecule `O=c1c(O)c(-c2cc(O)c(O)c(O)c2)oc2cc(O)cc(O)c12`, the Potency entry in assay [1], in assay [9], in assay [3] and in assay [5] was “inactive” throughout. For the same molecule, the result in [10] and in assay [11] was inactive. Besides, in assay [8], the Potency was 18.6 µM (active).
For the molecule `CC1=C(C)C(=O)C(C(CCCCCC(=O)O)c2ccccc2)=C(C)C1=O` (stereo not drawn), the Potency result in [1], in assay [3], in assay [4], in [5] and in assay [8] was “inactive” in each case. The result in assay [2] was inactive. The Potency in [6] is 11 µM (active); in assay [7] it was 17.4 µM (active).
Consider `CCOC(=O)C(C)Oc1cccc2c(=O)n(CC(=O)Nc3ccc4c(c3)OCCO4)ccc12` (stereo not drawn), for which the Potency entry in [1], in assay [9], in [3], in assay [5], in [12] and in assay [8] was “inactive” throughout. In addition, the outcome in assay [10] and in [11] was inactive.
Turning to `O=c1cc(N2CCOCC2)oc2c(-c3ccccc3)cccc12`, the Potency result in [1], in assay [9], in [4], in assay [13], in assay [14] and in [5] was “inactive” throughout. In addition, in [10], the result was inactive. Further, the max response in [15] was -28.5%. The Potency in assay [8] was 4.17 µM (active).
As for `Cc1ncc([N+](=O)[O-])n1CC(C)O` (stereo not drawn), the Potency entry in assay [1], in assay [3], in [4], in [5], in [16] and in [6] was “inactive” in each case. In addition, the Potency result in [7] and in assay [8] was “inactive” throughout. Further, in assay [2], the call was inactive.
Consider `COc1ccccc1N1CCN(CCN(C(=O)C2CCCCC2)c2ccccn2)CC1`, for which the Potency entry in assay [1], in assay [9], in [3], in assay [5], in assay [12] and in assay [8] was “inactive” throughout. The result in assay [10] and in assay [11] was inactive.
For the molecule `O=Nc1c(-c2c(O)[nH]c3cc(Br)ccc23)[nH]c2ccccc12`, the figures for the Potency in assay [1], in assay [6] and in assay [8] were 14.7 µM (active), 21.3 µM (active) and 1.32 µM (active), respectively. Also, the Potency entry in assay [9] and in [12] was “inactive” throughout. For the same molecule, the result in assay [10] and in assay [11] was inactive.
For `CC(S)C(=O)NCC(=O)O` (stereo not drawn), the Potency result in assay [1], in assay [3], in assay [4], in [5], in assay [16] and in assay [6] was “inactive” in each case. Further, the Potency result in [7] and in assay [8] was “inactive” in each case. In addition, the molecule was classed as inactive in assay [2].
Take `CC(=O)N1CCN(c2ccc(OC[C@H]3CO[C@](Cn4ccnc4)(c4ccc(Cl)cc4Cl)O3)cc2)CC1`: the Potency entry in assay [1], in assay [9], in assay [3], in assay [4], in [5] and in assay [12] was “inactive” in each case. The molecule was called inactive in assay [10] and in assay [11].
As for `COC(=O)[C@H](Cc1ccccc1)NC(=O)[C@@H](N)CC(=O)O` (H-Asp-Phe-OMe), the Potency result in [1], in assay [3], in assay [4], in [5], in [16] and in assay [6] was “inactive” in each case. Also, the Potency entry in assay [7] and in [8] was “inactive” throughout. Besides, the result in assay [2] was inactive.
With `CCOC(=O)c1c(C)n(C)c2ccc(O)cc12`, the Potency entry in assay [1], in assay [3], in assay [4], in assay [5], in [16] and in assay [7] was “inactive” in each case. Also, the Potency result in assay [8] was “inactive”. Moreover, the outcome in assay [2] was inactive.

Values taken from PubChem BioAssay (NCATS).
